Assay results from PubChem BioAssay AID488922 (Johns Hopkins Ion Channel Center, 2010).
Out of some 310,000 compounds screened, about 3,800 (1.2%) were called active.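 How the source made its calls: active means ratio B-score over 3 SD below the library mean, with starting fluorescence within 5 SD of its mean; inactive means the rest, inconclusive results apart.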 The entries come from a sample that favours actives as a whole.

What follows are compounds tested against Potassium channel subfamily K member 9 (Homo sapiens) (UniProt Q9NPC2) (assay: blockers of human TASK-3 (KCNK9) channel – HEK293 cells, thallium flux, primary screen (AID 488922;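 on B-score: negative B-score means less thallium flux so channel inhibition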)). Settings: HEK293 KCNK9, FluxOR thallium flux fluorescence, at 10 µM; hits give low values.
Chain of Potassium channel subfamily K member 9 (Homo sapiens) (Q9NPC2 whole entry, looked up): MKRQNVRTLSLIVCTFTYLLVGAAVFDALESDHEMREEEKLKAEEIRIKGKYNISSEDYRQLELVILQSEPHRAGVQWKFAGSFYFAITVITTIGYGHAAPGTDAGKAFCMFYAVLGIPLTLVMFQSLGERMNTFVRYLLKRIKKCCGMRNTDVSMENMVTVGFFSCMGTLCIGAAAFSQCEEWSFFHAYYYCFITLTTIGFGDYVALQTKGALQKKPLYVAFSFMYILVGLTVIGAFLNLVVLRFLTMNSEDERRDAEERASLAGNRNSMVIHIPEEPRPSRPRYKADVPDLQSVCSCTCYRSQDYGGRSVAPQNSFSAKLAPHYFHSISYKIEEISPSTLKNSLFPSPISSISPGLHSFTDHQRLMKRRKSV
In the case of O=C(/C=C/c1cccc(C(F)(F)F)c1)N1CCN(c2ccccn2)CC1, the B-score is reported as “inactive”.
For CCc1ccccc1NC(=S)Nc1cc(OC)c(NC(=O)C(C)C)cc1OC, the B-score was “inactive”.
In the case of Clc1cccc(-c2nc3nc4ccccc4nc3n2Cc2ccco2)c1, the B-score is reported as -10.9 (active).
Cc1cc(C)cc(Oc2c(C(F)(F)F)oc3cc(OCC(=O)O)ccc3c2=O)c1 was tested, and the B-score was “inactive”.
In the case of COc1ccc(C)cc1NC(=O)Nc1ccccc1SC, the B-score is reported as “inactive”.
In the case of CCCCC(=O)Nc1ccccc1N1CCN(c2ccc(F)cc2)CC1, the B-score is reported as -13.2 (active).
In the case of O=S(=O)(Nc1ccccc1Br)c1cccs1, the B-score is reported as “inactive”.
With CN(C)N=Nc1ccc2nc[nH]c2c1 the B-score was “inactive”.
With Cc1ccc(S(=O)(=O)c2c(COC(=O)c3cccc(Cl)c3)c(-c3ccccc3)nn2C)cc1 the B-score was “inactive”.
With COc1ccc(-c2nc3c(s2)CCc2onc(-c4ccc(OC)cc4)c2-3)cc1 the B-score was “inactive”.
With O=C(C1CCN(C2CCN(Cc3ccc4cc(F)ccc4n3)CC2)CC1)N1CCCC1 the B-score was “inactive”.
In the case of Cc1cc(C=O)c(C)n1-c1ccc(NC2CCCCC2)c([N+](=O)[O-])c1, the B-score is reported as -24.9 (active).
With FC(F)(F)c1ccc2c3n(nc2c1)CCN=C3c1ccc(Cl)cc1 the B-score was “inactive”.
For Fc1ccccc1C(c1nnnn1Cc1ccc2c(c1)OCO2)N1CCN(Cc2ccccc2)CC1 (stereo unspecified), the B-score was “inactive”.
With O=C(COC(=O)c1ccc[nH]c1=O)Nc1ccc2c(c1)OC(F)(F)O2 the B-score was “inactive”.
COc1cc(C(=O)NCC2(c3ccccc3)CCCC2)ccc1OC(C)C was tested, and the B-score was “inactive”.
CN(C(=O)c1cccc(OC2CCN(S(=O)(=O)N(C)C)CC2)c1)C1CCOC1 (stereo unspecified) was tested, and the B-score was “inactive”.
With Fc1ccc(Cn2nnnc2C(c2cccs2)N2CCCCCC2)cc1 (stereo unspecified) the B-score was -13.1 (active).
In the case of NC(=O)c1ccc(NC(=O)COC(=O)c2c3c(nc4ccccc24)/C(=C\c2ccc4c(c2)OCO4)CCC3)cc1, the B-score is reported as “inactive”.
With O=C(CSc1nc(-c2ccccc2)cs1)Nc1cccc([N+](=O)[O-])c1 the B-score was -7.08 (active).
With CN(c1ccccc1)c1ccc(/C=c2\s/c(=C(/C#N)C(=O)C(C)(C)C)n(Cc3ccco3)c2=O)cc1 the B-score was “inactive”.
O=C(Nc1ccc(F)cc1)C1CCCN(S(=O)(=O)c2ccc(-n3cnnn3)cc2)C1 (stereo unspecified) was tested, and the B-score was “inactive”.
In the case of CN(C)/C=C(\C#N)C(=O)c1cccnc1Oc1cccc(F)c1, the B-score is reported as “inactive”.
In the case of CN(c1ccccc1)S(=O)(=O)c1cccc(NC(=O)Cc2c(F)cccc2Cl)c1, the B-score is reported as -15.5 (active).
For COc1ccc(CNc2ncnc3ccccc23)cc1, the B-score was “inactive”.
In the case of Cc1cc(C)n2nc(CNS(=O)(=O)c3c(F)c(F)c(F)c(F)c3F)nc2n1, the B-score is reported as “inactive”.
For Cc1nn(C)c(C)c1C(C)NC(=O)c1ccc(OC2CCN(Cc3ccccn3)CC2)cc1 (stereo unspecified), the B-score was “inactive”.
For Cc1cc(SCc2c(F)cccc2Cl)nc(=O)[nH]1, the B-score was “inactive”.
With CCOC(=O)CSc1nc2c(c(=O)n(C)c(=O)n2C)n1Cc1ccccc1F the B-score was “inactive”.
In the case of CCCC1=Nc2cc(C(=O)NCCN3CCCC3)ccc2Sc2ccccc21, the B-score is reported as “inactive”.
CCCCNS(=O)(=O)c1ccc2nc(SCC(=O)Nc3cc(C)cc(C)c3)[nH]c2c1 was tested, and the B-score was “inactive”.
For CCOc1ccc(CN(Cc2ccco2)C(c2cccs2)c2nnnn2C(C)(C)C)cc1 (stereo unspecified), the B-score was -17 (active).
For CN(C)c1ccc(/C=N/N(Cc2ccccc2)c2ccccc2)cc1, the B-score was “inactive”.
COc1ccc(C2CC(c3cccs3)=NN2c2ccccc2)cc1 (stereo unspecified) was tested, and the B-score was -11.3 (active).
O=C(c1ccc(Cn2cc([N+](=O)[O-])cn2)o1)N1CCCC1 was tested, and the B-score was “inactive”.
With COc1cc(/C=N/NC(=O)c2ccc(N3CCCC3=O)cc2)ccc1O the B-score was “inactive”.
Cc1ccccc1NC(=O)CNc1ccccc1N1CCCCC1 was tested, and the B-score was “inactive”.
In the case of COc1cc(Cl)c(C)cc1NC(=O)CSc1nnc(-c2ccco2)n1CC(C)C, the B-score is reported as -10 (active).
For Cc1ccccc1NC(=O)Nc1ccccc1N1CCCCC1, the B-score was “inactive”.
Cc1ccc(SCC2=NNC(=O)C2)cc1 was tested, and the B-score was “inactive”.
CCN(CC)C(=O)CN(c1cccc([N+](=O)[O-])c1)S(=O)(=O)c1ccccc1 was tested, and the B-score was “inactive”.
In the case of O=C(CN1C(=O)c2ccccc2C1=O)NCc1ccc(C(=O)O)cc1, the B-score is reported as “inactive”.
In the case of O=C(NCCc1ccccc1)c1ccc2c(c1)N(Cc1ccccc1)CCS2, the B-score is reported as -9.05 (active).
In the case of COc1ccc(/C=N/OCc2ccccc2C#N)c(OC)c1, the B-score is reported as “inactive”.
With CCCCCCCCCCOC(=O)Cn1c(COc2cccc(OC)c2)[n+](C)c2ccccc21 the B-score was -17.1 (active).
With Cc1cc(C)n(-c2ccc(NC(=O)C3CCCCN3C(=O)c3cccs3)cc2)n1 (stereo unspecified) the B-score was “inactive”.
CCCCNC(=O)N1CCN(S(C)(=O)=O)CC1 was tested, and the B-score was “inactive”.
COc1ccc(C2=NN(c3ccccc3)C(c3cccs3)C2)cc1 (stereo unspecified) was tested, and the B-score was “inactive”.
For Cc1ccc(C(=O)N(CC(=O)NC2CCCC2)c2ccc(F)cc2)s1, the B-score was “inactive”.
In the case of O=C(OCC(=O)N(CCc1ccccc1)Cc1ccccc1)c1ccccc1[N+](=O)[O-], the B-score is reported as -17.6 (active).
In the case of Cc1ccc(C(=O)Nc2ccc(C)c(S(=O)(=O)N(C)C)c2)s1, the B-score is reported as “inactive”.
Cn1cc(CCC(=O)NCc2ccc3c(c2)OCO3)c2ccccc21 was tested, and the B-score was “inactive”.
In the case of Cc1ccc(-n2nc(-c3ccco3)cc2C(=O)NCc2cccnc2)cc1, the B-score is reported as “inactive”.
CCOc1ccc(/C=N/NC(=O)C(C)Sc2ccccn2)cc1OCC (stereo unspecified) was tested, and the B-score was “inactive”.
With COc1cc(NC(=O)Nc2ccc(C)cc2)cc([N+](=O)[O-])c1 the B-score was “inactive”.
With CCC1CCCCN1C(=O)Nc1cccc(NC(=O)N2CCCCC2CC)c1 (stereo unspecified) the B-score was -7.72 (active).
With Cc1ccc(-c2csc(-c3c[nH]c4ccccc34)n2)cc1 the B-score was “inactive”.
In the case of COc1ccc(NC(=O)NN2CCN(C)CC2)c(OC)c1, the B-score is reported as “inactive”.
With COc1ccc(C(=O)/C=C/c2cccnc2)c(OC)c1 the B-score was “inactive”.
O=[N+]([O-])c1ccc2c(c1)Nc1nc3ccccc3nc1N2 was tested, and the B-score was “inactive”.
CCNCCC(=O)N1c2ccccc2Sc2ccc(NC(=O)OCC)cc21 was tested, and the B-score was “inactive”.
With COC(=O)c1ccc(C(NC(=O)OCc2ccccc2)/C(F)=C/[C@@H](C)C(=O)O)cc1 (stereo partly specified) the B-score was “inactive”.
COc1cccc(CC2(CO)CCCN(Cc3ccc(OC(F)F)cc3)C2)c1 (stereo unspecified) was tested, and the B-score was “inactive”.
In the case of COc1cc(NC(=S)NCCSc2ccc(C)cc2)cc(OC)c1, the B-score is reported as -9.28 (active).
For CCOC(=O)C1CCCN(S(=O)(=O)c2ccc(-n3cnnn3)c(C)c2)C1 (stereo unspecified), the B-score was “inactive”.
For COc1ccc(Nc2ncnc3ccc(Br)cc23)c(OC)c1, the B-score was “inactive”.
